This passage reports relative cell viability results from the supplement of paper PMC9492666.

For one experiment, the system named is HCC1937. The experiment in a line: relative cell viability, compound alone, vs DMSO (fraction of DMSO control); higher = less growth inhibition. Particulars: 72 h.
The next experiment has as its system MDA-MB-231. Described as above. As to conditions: 72 h.

Where a name gives a salt, the structure may show the parent alone.
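Further: viability read out with the CCK-8 kit in 96-well plates, screening a set of 303 compounds acting on lipid metabolism targets.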

For the compound `CCN(CC)Cc1ccc(C(=O)N(CCc2ccccc2OC)[C@@H]2CCNC2)cc1`, the relative cell viability in the experiment on HCC1937 was 1.45; in the experiment on MDA-MB-231, 0.979.

With `CCc1ccc(CCOc2ccc(CC3SC(=O)NC3=O)cc2)nc1` (stereo unspecified) [Pioglitazone], the relative cell viability in the experiment on HCC1937 amounted to 1.17; in the experiment on MDA-MB-231, 0.843.

`CCCCCCCCCCCCC/C=C/[C@@H](O)[C@@H](N)CO`: the relative cell viability in the experiment with HCC1937 was determined as 0.331; with MDA-MB-231, 0.792.

With `NC(N)=N/N=C/c1cccc(Cl)c1Cl` [Raphin1 acetate], the values for the relative cell viability in the experiment on HCC1937 and in the experiment on MDA-MB-231 were 1.01 and 0.822, respectively.

With `CCc1c(-c2ccccc2)c(-c2ccccc2)nn1-c1ccccc1-c1cccc(OCC(=O)O)c1`, the relative cell viability is 1.18 with HCC1937 and 0.994 with MDA-MB-231.

Turning to `Cc1cc(N2C[C@@H](C)N[C@@H](C)C2)ncc1-c1ccc(-c2nc3c(ccn3C)c(=O)[nH]2)cc1`, the figures for the relative cell viability with HCC1937 and with MDA-MB-231 were 0.855 and 1.05, respectively.

With `CC1(N)CCN(c2cnc(-c3cccc(Cl)c3Cl)c(N)n2)CC1` [SHP099 hydrochloride], the relative cell viability in the experiment with HCC1937 was 0.768; in the experiment on MDA-MB-231, 1.02.

Consider `c1cc(-c2cnn3cc(-c4ccc(OCCN5CCCCC5)cc4)cnc23)ccn1` [Dorsomorphin], for which the relative cell viability with HCC1937 is 0.216; in the experiment with MDA-MB-231, 0.383.

For `O=C(O)c1cccc(N=Nc2c(O)[nH]c3ccc(S(=O)(=O)NCc4ccc(F)cc4)cc23)c1`, the relative cell viability in the experiment on HCC1937 amounted to 0.885; in the experiment with MDA-MB-231, 0.938.

On to `O=C(Nc1ccc(C(O)(C(F)(F)F)C(F)(F)F)cc1)c1ccccc1Cl`, for which the relative cell viability with HCC1937 was found to be 1.05; with MDA-MB-231, 1.01.

Take `COc1ccc2c(c1)CCC1C2CCC2(C)C(NCCCCCCN3C(=O)C=CC3=O)CCC12` (stereo unspecified): the relative cell viability came out at 0.699 in the experiment with HCC1937 and 0.806 in the experiment on MDA-MB-231.

For `CN1c2ccccc2C(=O)Nc2cnc(Nc3ccc(N4CCC(O)CC4)cc3)nc21`, the values for the relative cell viability in the experiment on HCC1937 and in the experiment with MDA-MB-231 were 0.384 and 0.55, respectively.

Turning to `CN(C)C(=N)NC(=N)N` [Metformin hydrochloride], the relative cell viability is 0.98 with HCC1937 and 0.95 in the experiment with MDA-MB-231.
